Source: PubChem BioAssay AID2551 (National Center for Advancing Translational Sciences (NCATS), 2010)
The campaign covered roughly 310,000 compounds. About 17,000 (5.5%) were called active. Roughly 11% stayed inconclusive and do not appear here. The call rests on the fitted dose curve; in most records, active means well fitted inhibition curve with a large enough effect; inconclusive means small, poorly fitted or top-dose-only effect, or effect the other way; inactive means no such curve, though single readings can be large or run the other way. Shown is part of a subset that was picked to be rich in actives. Entries that show only a call come without a potency.

biological target: Nuclear receptor ROR-gamma (Mus musculus) (UniProt P51450); assay: qHTS for inhibitors of ROR gamma transcriptional activity; details: Drosophila S2 Gal4-RORgamma UAS-luciferase reporter, 20 h; series mostly up to 53.6 µM; further: nearly all actives have a fitted effect of over 60% in size
How it was run: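 Stable Schneider cell line, Gal4 DNA-binding domain fused to ROR gamma, UAS-luciferase. Cmpd 1 hr RT → CuSO4 700 uM final → 20 hr RT → luciferase reagent 10 min → luminescence.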
Potency means the concentration at half of the fitted maximal effect.

Sequence of Nuclear receptor ROR-gamma (Mus musculus) (P51450 whole entry, looked up, the tested form may be a part): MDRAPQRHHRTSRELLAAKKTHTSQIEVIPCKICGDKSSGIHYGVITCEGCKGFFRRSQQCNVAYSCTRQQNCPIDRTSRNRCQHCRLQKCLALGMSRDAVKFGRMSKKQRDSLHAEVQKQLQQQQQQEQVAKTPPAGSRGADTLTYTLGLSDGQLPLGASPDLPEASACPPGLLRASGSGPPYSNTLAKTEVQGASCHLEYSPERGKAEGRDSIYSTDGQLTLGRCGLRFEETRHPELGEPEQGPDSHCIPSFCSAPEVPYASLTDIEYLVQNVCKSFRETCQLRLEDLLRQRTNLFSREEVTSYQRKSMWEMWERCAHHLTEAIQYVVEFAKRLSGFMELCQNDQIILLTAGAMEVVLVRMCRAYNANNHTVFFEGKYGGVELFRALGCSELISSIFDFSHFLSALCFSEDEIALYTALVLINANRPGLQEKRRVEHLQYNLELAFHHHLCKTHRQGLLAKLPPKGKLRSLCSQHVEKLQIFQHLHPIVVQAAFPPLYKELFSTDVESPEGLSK

| SMILES | Potency | activity change, negative = inhibition |
| --- | --- | --- |
| C=C(C)CNC(=S)/N=c1\scc(C)n1CC | 7.94 µM (active) | – |
| c1ccc2[nH]c(-c3nc4ccccc4[nH]3)nc2c1 | 10 µM (active) | – |
| CC(C)c1ccc(NC(=O)NC2CCCCC2)cc1 | inactive | – |
| CCOC(=O)c1c(-c2ccc(-c3ccccc3)cc2)csc1NC(=O)CCC(=O)O | inactive | – |
| O=c1c(O)c(-c2ccc(O)cc2)oc2ccccc12 | 7.94 µM (active) | – |
| N/C(=N\OC(=O)Nc1ccc(Cl)c(Cl)c1)c1ncc(C(F)(F)F)cc1Cl | inactive | – |
| O=C1Nc2cc(C(=O)N3CCN(c4ccc(F)cc4)CC3)ccc2NC1CSCc1cccc(F)c1 (configuration not stated) | inactive | – |
| CCC1C/C(=C/c2cccs2)C(=O)/C(=C/c2cccs2)C1 (configuration not stated) | inactive | – |
| Cc1cc(Nc2ccccc2)nc(N)n1 | inactive | – |
| COc1ccc(S(=O)(=O)NC(C)C(=O)NCc2ccncc2)cc1Cl (configuration not stated) | inactive | – |
| CC1CCN(C(=S)c2ccc(-c3ccc(Cl)cc3Cl)o2)CC1 | 15.8 µM (active) | – |
| COc1ccc2ccccc2c1/C=N/NC(=O)c1cc(C)[nH]n1 | inactive | – |
| C(=N\Nc1ccc2ccccc2n1)/c1ccc2c(c1)OCO2 | 8.91 µM (active) | – |
| C/C(CCc1ccccc1)=N\NC(=O)c1ccc(CN2CCOCC2)cc1 | inactive | – |
| O=C(Nc1nnc(-c2ccc(Cl)cc2)o1)c1ccccc1Br | 2.51 µM (active) | – |
| C=CCOc1ccc(/C=N/n2cncn2)cc1OC | inactive | – |
| CCCCNC(=S)NNC(=O)c1cc(C)on1 | 10 µM (active) | – |
| CCOc1cccc(-c2nn3c(-c4ccccn4)nnc3s2)c1 | – | -2.44% [at 10 µM] (inactive) |
| Cc1ccc(N(CC(=O)NC2CCCCC2)C(=O)CCCC(=O)Nc2ccccn2)c(C)c1 | inactive | – |
| COc1ccc(C(=O)CSc2nnc(-c3ccco3)o2)cc1 | inactive | – |
| COCc1nc2ccccc2n1Cc1ccccc1Br | 6.31 µM (active) | – |
| COCCN1C(=O)C(=O)/C(=C(/O)c2ccc(S(=O)(=O)N3CCOCC3)cc2)C1c1ccc(OC)c(OC)c1 (configuration not stated) | inactive | – |
| Cc1cc(N/N=C/c2ccccc2F)c2ccccc2n1 | inactive | – |
| NC(=O)N1CCc2ccccc21 | inactive | – |
| CCCCCNC(=O)C1c2ccccc2Oc2ccccc21 | inactive | – |
| COc1cccc(NC(=O)C(C)Oc2ccccc2)c1 (configuration not stated) | inactive | – |

| SMILES | Potency | activity change, negative = inhibition |
| --- | --- | --- |
| COc1ccc(CCNC(=O)CCNS(=O)(=O)c2cc(Br)cnc2N)cc1OC | inactive | – |
| C=CCOc1cccc(CNn2cn[nH]c2=S)c1 | 10 µM (active) | – |
| Cc1cccc(OCC(=O)Nc2ccccc2F)c1 | inactive | – |
| Cn1c(=O)c2c(SCC(=O)NCC3CCCO3)nc(CC(C)(C)C)nc2n(C)c1=O (configuration not stated) | inactive | – |
| COc1ccc(S(=O)(=O)N2CCC(C(=O)NCc3ccco3)CC2)cc1C | inactive | – |
| Clc1ccc(-c2ncc3ccccn23)c(Cl)c1 | inactive | – |
| COc1ccc(NC(=S)NCCNC(C)=O)cc1 | inactive | – |
| COC(c1ccccc1)(c1ccccc1)C(Oc1nc(C)cc(C)n1)C(=O)O (configuration not stated) | inactive | – |
| Cc1nnc(N/N=C/c2ccccn2)[nH]c1=O | inactive | – |
| COc1ccc(C2CC(c3cccs3)=NN2C(=O)CCC(=O)O)cc1OC (configuration not stated) | inactive | – |
| CCCCc1ccc(NC(=O)NCc2cccnc2)cc1 | inactive | – |
| Cc1ccc2c(c1)c1ncnc(N3CCc4ccccc4C3)c1n2C | 15.8 µM (active) | – |
| Cc1cc(=O)[nH]c(=S)[nH]1 | inactive | – |
| CC(=O)NS(=O)(=O)c1ccc(N/C(N)=N/c2nc(C)cc(C)n2)cc1 | inactive | – |
| CCNC(=O)CCc1nc(-c2ccc(C)cc2)no1 | inactive | – |
| CN(C)CCNC(=O)c1[nH]nc2c1CCc1ccccc1-2 | inactive | – |
| Cc1ccc(N(Cc2ccccc2O)C(=O)c2ccccc2F)cc1 | inactive | – |
| COc1ccc(NC(=S)SC)cc1OC | 20 µM (active) | – |
| CCN1CCN(C2CCCCC2NS(=O)(=O)c2ccc(Cl)cc2)CC1 (configuration not stated) | inactive | – |
| CC(C)[C@H](NC(=O)N1c2ccccc2NC(=O)[C@@H]1C(C)C)C(=O)N[C@H](C(=O)O)c1ccccc1 | inactive | – |
| CCCCCC(O)(CCN1CCCCC1)c1ccccc1 (configuration not stated) | inactive | – |
| CC(C)CC(CCc1ccccc1)OS(N)(=O)=O (configuration not stated) | inactive | – |
| O=C(CCC1CCN(C(=O)c2cccc(Cl)c2F)CC1)Nc1ccccc1 | inactive | – |
| Cc1cccc(NC(=O)Nc2nnc(-c3ccccc3)o2)c1 | inactive | – |
| CCCn1c(CCNc2nc(-c3ccc(OC)cc3)cs2)nc2ccccc21 | 11.2 µM (active) | – |
| COc1ccccc1N1CCN(C(=O)c2cc(=O)c3cc(C)ccc3o2)CC1 | inactive | – |

| SMILES | Potency | activity change, negative = inhibition |
| --- | --- | --- |
| Cc1ccc(S(=O)(=O)Nc2ccc3ncccc3c2)cc1 | inactive | – |
| COc1cc(/C=N/N2CCN(c3ccccc3)CC2)ccc1OC(C)=O | inactive | – |
| CCOC(=O)N1CCN(C(=O)COc2ccc(Cl)cc2C)CC1 | inactive | – |
| O=C(Nc1cccc(Cl)c1N1CCOCC1)c1cccnc1 | inactive | – |
| S=C(Nc1ccc(Br)cc1Cl)NC1CCN(Cc2ccccc2)CC1 | 10 µM (active) | – |
| COc1ccc(S(=O)(=O)Nc2ccc(O)c(Sc3nc4ccccc4s3)c2)cc1 | – | 1.49% [at 10 µM] (inactive) |
| O=c1c2ccccc2ncn1CCCCOc1ccccc1F | – | 12.9% [at 1.91 µM] (inactive) |
| CCOC(=O)c1c(C)[nH]c(C)c1S(=O)(=O)NCCCc1ccco1 | inactive | – |
| Cc1ccc(NC(=O)c2cc3ccccc3o2)cc1 | inactive | – |
| CCOC(=O)c1c(NC(=O)CCl)sc(C(=O)N(CC)CC)c1C | 20 µM (active) | – |
| CC(=O)NCCC(=O)Nc1cc(S(=O)(=O)N2CCOCC2)ccc1N1CCOCC1 | inactive | – |
| C[C@H]1[C@H]2c3nc4ccccc4n3C[C@H]1ON2C1CCCCC1 | 11.2 µM (active) | – |
| CC1(C)Cc2ccccc2/C(=C/C(=O)c2ccccc2)N1 | inactive | – |
| CCOC(=O)CNc1nc(Cl)nc(Nc2ccc(OC)cc2OC)n1 | inactive | – |
| CCc1cc(C(N)=O)c(NC(=O)c2ccc(OC)cc2)s1 | inactive | – |
| O=C(NCCCN1CCOCC1)C1CCCN(S(=O)(=O)N2CCCCC2)C1 (configuration not stated) | inactive | – |
| Cc1ccc(OCC(=O)Nc2ccc(N3CCN(C(=O)c4ccco4)CC3)cc2)c(C)c1 | inactive | – |
| COc1ccc(CNC(=O)CSc2n[nH]c(N)n2)cc1OC | inactive | – |
| CC(=O)NCC(=O)N1CCCC(C(=O)c2ccc3c4c(cccc24)CC3)C1 (configuration not stated) | inactive | – |
| CCn1c(=N)n(CC(=O)c2cccc(OC)c2)c2ccccc21 | 6.31 µM (active) | – |
| Cc1ccc(-n2c(SCC(=O)NCCC3=CCCCC3)nc3n[nH]c(C)c3c2=N)cc1Cl | inactive | – |
| CC1=NN(C(=O)Cc2ccc(C)cc2)C(O)(c2cccnc2)C1 (configuration not stated) | 8.91 µM (active) | – |
| COc1ccc(C2=NS(=O)(=O)N(C)C(C(=O)N3CCCCC3)=C2)cc1 | inactive | – |
| C=Cn1cc[n+](CC(=O)c2ccc(OC)c(OC)c2)c1 | inactive | – |
| C=C1C(=O)C23C(O)C1CCC2[C@]12COC3(O)C(O)C1C(C)(C)CC[C@H]2O (some centres not stated) | 0.708 µM (active) | – |
